Records with an inconclusive call do not appear. Calls of active or inactive are those of the source. Rule for the calls: active = hit-call score of the fitted dose curve at least 0.9, where 1 is the maximum; inconclusive = response in the unintended direction; inactive = score below 0.9.
Molecular target: human Checkpoint Kinase 1 (CHK1), CHEK1 (gene 1111) (UniProt O14757)
Experiment: NVS_ENZ_hCHK1: NovaScreen (NVS) Enzymatic Assay for human Checkpoint Kinase 1 (CHK1)
Experimental: NVS_ENZ_hCHK1 is a biochemical, single-readout assay that uses extracted gene-proteins in a cell-free assay. Measurements were taken 1 hour after chemical dosing in a 96-well plate.NVS_ENZ_hCHK1 is one of one assay component(s) measured or calculated from the NVS_ENZ_hCHK1 assay. It is designed to make measurements of enzyme activity, a form of enzyme reporter, as detected with fluorescence intensity signals by Fluorescence and electrophoretic mobility shift technology.Data from the assay component NVS_ENZ_hCHK1 was analyzed into 1 assay endpoint. This assay endpoint, NVS_ENZ_hCHK1, was analyzed in the positive analysis fitting direction relative to DMSO as the negative control and baseline of activity. Using a type of enzyme reporter, loss-of-signal activity can be used to understand changes in the enzymatic activity as they relate to the gene CHEK1. Furthermore, this assay endpoint can be referred to as a primary readout, because this assay has produced multiple assay endpoints where this one serves a enzymatic activity function. To generalize the intended target to other relatable targets, this assay endpoint is annotated to the kinase intended target family, where the subfamily is serine/threonine kinase. […]

Chain of human Checkpoint Kinase 1 (CHK1), CHEK1 (gene 1111) (O14757 whole entry, looked up): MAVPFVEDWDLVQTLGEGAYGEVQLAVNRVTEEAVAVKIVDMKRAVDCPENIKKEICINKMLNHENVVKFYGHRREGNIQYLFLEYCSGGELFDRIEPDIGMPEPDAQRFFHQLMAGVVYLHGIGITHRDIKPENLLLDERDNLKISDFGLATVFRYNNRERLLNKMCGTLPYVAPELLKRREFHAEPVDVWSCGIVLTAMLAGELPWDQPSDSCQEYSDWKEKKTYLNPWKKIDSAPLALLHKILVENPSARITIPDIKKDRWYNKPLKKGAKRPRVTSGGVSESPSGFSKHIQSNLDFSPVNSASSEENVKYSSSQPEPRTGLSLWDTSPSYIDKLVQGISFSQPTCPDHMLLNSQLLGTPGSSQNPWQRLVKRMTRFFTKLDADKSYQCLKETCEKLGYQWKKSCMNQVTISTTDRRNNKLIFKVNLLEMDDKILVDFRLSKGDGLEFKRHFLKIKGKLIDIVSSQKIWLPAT

Compound	outcome
N#Cc1c(Cl)c(Cl)c(Cl)c(C#N)c1Cl	inactive

Source: PubChem BioAssay AID2283134 (EPA ToxCast)
